Values without a mark were called inactive. Records with an inconclusive call do not appear. Entries that show only a call come without a potency. The source made the active and inactive calls. Unless noted, calls follow the shape of the full dose curve.
How the values were obtained:
[1] = qHTS assay to identify small molecule agonists of the sonic hedgehog signaling (Shh) pathway (AID 1259368);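 also: NIH/3T3-derived 3T3Gli1-Luc cells carrying a stable Gli1-driven firefly luciferase reporter; series mostly up to about 92 µM; nearly all actives have a fitted effect of over 15% in size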
In short: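 Hedgehog pathway agonism scored by increased firefly luciferase luminescence in 3T3Gli1-Luc cells treated 24 hr at 37 C; detection used a 30 min room-temperature reagent incubation.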

[2] = qHTS assay to identify small molecule antagonists of the sonic hedgehog signaling (Shh) pathway (AID 1259369); also: nearly all actives have a fitted effect of over 45% in size; also: potency is read from the fitted curve at half-maximal effect
In short: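 NIH/3T3 stable Gli1-Luc clone, 2,000 cells/well, 4hr settle; cpd + conditioned medium 24hr; Luc reagent 30min RT; luminescence.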

[3] = qHTS assay to identify small molecule agonists of the androgen receptor (AR) signaling pathway in the presence of an antagonist - cell viability counter screen (AID 1259379; active = well fitted curve in the direction sought with a large enough effect in the repeat runs; an effect the other way counts as inactive or inconclusive;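 also: MDA-kb2 human breast cancer cells carrying an MMTV luciferase reporter; series mostly up to about 92 µM; nearly all actives have a fitted effect of over 25% in size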)
In short: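 MDA-kb2 viability measured by CellTiter-Fluor fluorescence in the same wells as the luciferase signal; nilutamide 3.0uM final; 15-point compound titration; 16 hr at 37C.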

[4] = qHTS assay to identify small molecule antagonists of the estrogen receptor beta (ER-beta) signaling pathway - cell viability counter screen (AID 1259382; active = well fitted curve in the direction sought with a large enough effect in the repeat runs; an effect the other way counts as inactive or inconclusive;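 also: HEK293T cells carrying ER-beta-UAS-bla reporter stimulated with estradiol; series mostly up to about 92 µM; nearly all actives have a fitted effect of over 55% in size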)
In short: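 Readout: luminescence, CellTiter-Glo, same wells as bla assay. System: ER-beta-UAS-bla GripTite HEK293T, 2% charcoal-stripped FBS. Exposure: compounds plus 1nM 17-beta-estradiol, 16 hr, 37C.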

[5] = molecular target: Estrogen receptor (Homo sapiens) (UniProt P03372); test: qHTS assay to identify small molecule agonists of the estrogen receptor alpha (ER-alpha) signaling pathway in the presence of an antagonist (AID 1259383); also: top concentration of the series differs between compounds; nearly all actives have a fitted effect of over 15% in size
In short: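 Quantitative HTS confirmation: compounds titrated at 15 concentrations onto estrogen-deprived VM7Luc4E2 cells carrying a four-ERE luciferase construct, with ICI-182,780 present at 10.0nM final. Signal is luminescence after 22hr exposure.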

[6] = qHTS assay to identify small molecule agonists of the estrogen receptor beta (ER-beta) signaling pathway - cell viability counter screen (AID 1259380; active = well fitted curve in the direction sought with a large enough effect in the repeat runs; an effect the other way counts as inactive or inconclusive; also: nearly all actives have a fitted effect of over 30% in size; also: potency is read from the fitted curve at half-maximal effect)
In short: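 Measured: luminescence from CellTiter-Glo after 30 min at room temperature, added to wells already read for the LiveBLAzer FRET reporter (2 hr substrate); ER-beta-UAS-bla HEK293T cells had 16 hr compound treatment at 37C, 5% CO2.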

[7] = qHTS assay to identify small molecule agonists or antagonists of the thyroid stimulating hormone receptor (TSHR) signaling pathway - wild type cell line counter screen (AID 1259384)
In short: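 Counter screen in untransfected Hek293: compounds (15-point titration, triplicate) plus phosphodiesterase inhibitor Ro20-1724 added after 18 h plating; 30 min RT. Intracellular cAMP via competitive d2/cryptate immunoassay, 1 h incubation.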

[8] = molecular target: Androgen receptor (Homo sapiens) (UniProt P10275); test: qHTS assay to identify small molecule agonists of the androgen receptor (AR) signaling pathway in the presence of an antagonist (AID 1259381); also: nearly all actives have a fitted effect of over 15% in size
In short: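 Luminescent ONE-Glo read, 30min at room temperature, follows 16hr compound exposure (15 concentrations) of MDA-kb2 cells at 37C, 0% CO2, with nilutamide added at 3.0uM final.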

[9] = molecular target: Estrogen receptor beta (Homo sapiens) (UniProt Q92731); test: qHTS assay to identify small molecule antagonists of the estrogen receptor beta (ER-beta) signaling pathway (AID 1259378; active = well fitted inhibition curve with a large enough effect in the signal ratio in the repeat runs, not every such curve was filed as active; the % refers to the signal ratio)
In short: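 Antagonist mode: compounds added to beta-lactamase reporter HEK293T ER-beta-UAS cells stimulated with E2 (1nM final), 16 hr at 37C. LiveBLAzer B/G FRET substrate, 2 hours room temperature, fluorescence read-out.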

[10] = molecular target: Estrogen receptor beta (Homo sapiens) (UniProt Q92731); test: qHTS assay to identify small molecule agonists of the estrogen receptor beta (ER-beta) signaling pathway (AID 1259377; active = well fitted activation curve with a large enough effect in the signal ratio in the repeat runs, not every such curve was filed as active; the % refers to the signal ratio)
In short: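 qHTS in ER-beta-UAS-bla HEK293T cells: 6 hr settling, then 16 hr compound at 37C, then LiveBLAzer substrate 2 h at RT before fluorescence reading.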

Chain of Estrogen receptor beta (Homo sapiens) (Q92731 whole entry, looked up): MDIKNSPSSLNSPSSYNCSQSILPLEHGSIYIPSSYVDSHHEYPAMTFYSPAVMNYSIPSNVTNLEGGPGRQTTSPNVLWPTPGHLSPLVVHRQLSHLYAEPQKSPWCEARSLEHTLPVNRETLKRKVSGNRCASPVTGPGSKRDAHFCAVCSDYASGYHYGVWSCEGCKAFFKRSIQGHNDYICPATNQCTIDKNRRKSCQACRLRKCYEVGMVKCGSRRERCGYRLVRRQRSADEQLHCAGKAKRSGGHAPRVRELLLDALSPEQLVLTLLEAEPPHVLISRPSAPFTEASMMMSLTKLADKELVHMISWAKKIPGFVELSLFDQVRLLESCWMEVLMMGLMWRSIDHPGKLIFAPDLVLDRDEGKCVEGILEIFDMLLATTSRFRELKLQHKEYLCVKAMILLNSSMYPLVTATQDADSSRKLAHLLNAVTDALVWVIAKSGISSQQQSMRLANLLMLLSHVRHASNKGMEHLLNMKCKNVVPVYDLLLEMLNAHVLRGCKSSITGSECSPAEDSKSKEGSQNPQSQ
Chain of Estrogen receptor (Homo sapiens) (P03372 whole entry, looked up): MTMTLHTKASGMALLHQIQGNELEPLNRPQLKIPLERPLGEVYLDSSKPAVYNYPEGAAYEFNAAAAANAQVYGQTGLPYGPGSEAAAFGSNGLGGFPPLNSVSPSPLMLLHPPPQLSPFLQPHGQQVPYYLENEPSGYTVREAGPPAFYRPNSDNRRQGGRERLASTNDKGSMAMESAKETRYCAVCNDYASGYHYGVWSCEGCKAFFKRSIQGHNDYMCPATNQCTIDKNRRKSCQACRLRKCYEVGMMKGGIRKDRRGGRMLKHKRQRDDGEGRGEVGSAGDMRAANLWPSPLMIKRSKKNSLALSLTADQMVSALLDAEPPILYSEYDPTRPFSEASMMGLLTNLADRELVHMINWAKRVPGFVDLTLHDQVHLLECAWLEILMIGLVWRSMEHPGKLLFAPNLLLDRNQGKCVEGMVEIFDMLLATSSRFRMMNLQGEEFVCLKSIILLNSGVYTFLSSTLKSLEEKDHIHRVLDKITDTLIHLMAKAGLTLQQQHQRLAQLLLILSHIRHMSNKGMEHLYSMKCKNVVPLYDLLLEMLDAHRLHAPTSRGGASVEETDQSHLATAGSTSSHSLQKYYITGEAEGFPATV
Chain of Androgen receptor (Homo sapiens) (P10275 whole entry, looked up): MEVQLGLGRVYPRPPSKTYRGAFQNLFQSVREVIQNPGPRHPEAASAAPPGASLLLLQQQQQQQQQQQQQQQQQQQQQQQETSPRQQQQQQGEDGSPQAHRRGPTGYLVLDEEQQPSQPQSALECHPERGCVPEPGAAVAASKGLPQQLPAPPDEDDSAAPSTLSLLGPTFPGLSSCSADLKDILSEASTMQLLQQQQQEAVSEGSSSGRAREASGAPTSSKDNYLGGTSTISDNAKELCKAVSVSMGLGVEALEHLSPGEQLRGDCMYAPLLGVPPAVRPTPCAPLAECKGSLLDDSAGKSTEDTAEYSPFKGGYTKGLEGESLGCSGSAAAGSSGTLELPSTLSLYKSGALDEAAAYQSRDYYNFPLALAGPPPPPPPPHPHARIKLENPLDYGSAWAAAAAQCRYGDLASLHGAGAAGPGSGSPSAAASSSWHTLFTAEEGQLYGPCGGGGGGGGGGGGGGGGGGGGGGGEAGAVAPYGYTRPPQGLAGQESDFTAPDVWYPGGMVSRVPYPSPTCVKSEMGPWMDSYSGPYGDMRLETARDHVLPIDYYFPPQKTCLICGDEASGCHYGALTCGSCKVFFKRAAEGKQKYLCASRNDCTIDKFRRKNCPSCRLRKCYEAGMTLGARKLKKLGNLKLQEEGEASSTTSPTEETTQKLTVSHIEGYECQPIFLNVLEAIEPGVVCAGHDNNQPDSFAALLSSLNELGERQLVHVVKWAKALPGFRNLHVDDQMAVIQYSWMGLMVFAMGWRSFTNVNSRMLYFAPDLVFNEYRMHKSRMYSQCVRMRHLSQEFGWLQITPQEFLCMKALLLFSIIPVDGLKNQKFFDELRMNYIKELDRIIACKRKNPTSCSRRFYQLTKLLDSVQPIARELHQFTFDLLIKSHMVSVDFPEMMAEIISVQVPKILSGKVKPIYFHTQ

Row | SMILES | Potency [1] | Potency [2] | Potency [3] | Potency [4] | Potency [5] | Potency [6] | outcome [7] | Potency [8] | Potency [9] | Potency [10]
1 | CC1=C(C)C(=O)C(C(CCCCCC(=O)O)c2ccccc2)=C(C)C1=O (centres undefined) | inactive | inactive | inactive | inactive | inactive |  |  |  |  | 
2 | O=C(Cl)c1ccc(F)c(Cl)c1 | inactive | inactive | inactive |  |  | inactive | inactive |  |  | 
3 | Cc1c(Nc2ncccc2C(=O)O)cccc1C(F)(F)F | inactive | inactive | inactive |  |  | 8.41 µM (active) | inactive |  |  | 
4 | Cc1cc(C)c(C)c(O)c1 | inactive | inactive | inactive | inactive |  | inactive | inactive |  |  | 
5 | N#CCCCC(C#N)CCC#N (centres undefined) | inactive | inactive | inactive | inactive |  | inactive | inactive |  |  | 
6 | CCCCCCCCOCCCN | inactive | 30.6 µM (active) | inactive |  |  |  | inactive | inactive |  | 
7 | CCCCCCCCCCCCSC#N | inactive | inactive | inactive | inactive | inactive |  | inactive |  |  | 
8 | O=C(O)c1cc(C(=O)O)cc([N+](=O)[O-])c1 | inactive | inactive | inactive | inactive |  | inactive | inactive |  |  | 
9 | C1=COCCC1 | inactive | inactive | inactive | inactive |  |  |  |  |  | 
10 | Cc1c(Cl)cccc1Nc1ccccc1C(=O)O | inactive | inactive | inactive |  | inactive | inactive | inactive |  |  | 
11 | CCCCCCCCCC(C)C=O (centres undefined) | inactive | inactive | inactive |  |  | 48.6 µM (active) | inactive |  |  | 
12 | CC(C(=O)O)c1ccc(/C=C2\CCCCC2=O)cc1 (centres undefined) | inactive | inactive | inactive | inactive |  | inactive | inactive |  |  | 
13 | O=C(OCCN1CCOCC1)c1cccnc1Nc1cccc(C(F)(F)F)c1 | inactive | inactive | inactive | inactive | inactive |  | inactive | inactive |  | 
14 | C=CC(O)CCCCC (centres undefined) | inactive | inactive | inactive | inactive |  | inactive | inactive |  |  | 
15 | O=[N+]([O-])c1ccc(Cl)cc1Cl | inactive | inactive | inactive |  |  | inactive | inactive |  |  | 
16 | O=S(=O)(O)c1cc(Cl)c(Cl)cc1Cl | inactive | inactive | inactive |  | inactive |  | inactive | inactive |  | 
17 | CO[C@@H]1COCC[C@@H]1N[C@@H]1CC[C@@](C(=O)N2CCc3ncc(C(F)(F)F)cc3C2)(C(C)C)C1 | inactive | inactive | inactive | inactive |  | inactive | inactive |  |  | 
18 | CCC1=C(C)CN(C(=O)NCCc2ccc(S(=O)(=O)NC(=O)NC3CCC(C)CC3)cc2)C1=O (centres undefined) | inactive | inactive | inactive | inactive | inactive |  | inactive | inactive |  | 
19 | COC(=O)Cc1cccc2ccccc12 | inactive | inactive | inactive | inactive | inactive |  | inactive | inactive |  | 
20 | Nc1ccc(-c2ccc(F)cc2)cc1 | inactive | inactive | inactive |  | inactive | inactive | inactive |  |  | 
21 | Cc1ccc2ccccc2c1[N+](=O)[O-] | inactive |  | inactive | inactive | inactive | inactive | inactive |  | inactive | 
22 | C(/C=C/C=C/Nc1ccccc1)=Nc1ccccc1 | inactive |  | inactive | inactive |  | inactive |  |  | inactive | inactive
23 | N#Cc1ccc(CC(=O)c2cccc(C(F)(F)F)c2)cc1 | inactive |  | inactive | inactive |  |  | inactive |  |  | 
24 | NC(=O)c1cc[n+](CC2=C(C(=O)[O-])N3C(=O)[C@@H](NC(=O)Cc4cccs4)[C@H]3SC2)cc1 | inactive |  | inactive |  | inactive | inactive | inactive |  | inactive | inactive
25 | COc1ccc(C(=O)Nc2ccccc2)cc1[N+](=O)[O-] | inactive |  | inactive | inactive |  | 30.9 µM (active) | inactive |  |  | 
26 | Cc1nc2sccn2c(=O)c1CCN1CCC(=C(c2ccc(F)cc2)c2ccc(F)cc2)CC1 | inactive |  | inactive |  | inactive | 13.3 µM (active) | inactive |  |  | inactive
27 | SCCOCCOCCS |  | inactive | inactive | inactive | inactive |  |  |  |  | 
28 | C[C@H]1C[C@H]2[C@@H]3CCC4=CC(=O)C=C[C@]4(C)[C@@]3(F)[C@@H](O)C[C@]2(C)[C@@]1(O)C(=O)COP(=O)(O)O | inactive |  | inactive | inactive |  | inactive | inactive |  | inactive | inactive
29 | CCCc1nc(C)c2c(=O)[nH]c(-c3cc(S(=O)(=O)N4CCN(CC)CC4)ccc3OCC)nn12 | inactive |  | inactive | inactive |  | inactive |  | inactive | inactive | 
30 | OCCCO | inactive |  | inactive | inactive |  | inactive | inactive | inactive | inactive | 

Source: PubChem BioAssay (Tox21)
